SMILES strings stand for the structures. For some of these results: Measured potencies and affinities stand elsewhere.

Common to all, as to set-up: scale not given: direction of the effect not stated beside the values
Test [1] has as its target Protein translocase subunit SecA (Escherichia coli (strain K12)) (UniProt P10408). Nature of the test: Assay to Identify E. coli SecA ATPase Inhibitors. It counts as functional. The note with it: 30 µM.
Test [2] deals with T1, Ubiquitin-activating enzyme e1, putative (Leishmania donovani (strain BPK282A1)) (UniProt E9BSI1).
T1 sequence (whole entry): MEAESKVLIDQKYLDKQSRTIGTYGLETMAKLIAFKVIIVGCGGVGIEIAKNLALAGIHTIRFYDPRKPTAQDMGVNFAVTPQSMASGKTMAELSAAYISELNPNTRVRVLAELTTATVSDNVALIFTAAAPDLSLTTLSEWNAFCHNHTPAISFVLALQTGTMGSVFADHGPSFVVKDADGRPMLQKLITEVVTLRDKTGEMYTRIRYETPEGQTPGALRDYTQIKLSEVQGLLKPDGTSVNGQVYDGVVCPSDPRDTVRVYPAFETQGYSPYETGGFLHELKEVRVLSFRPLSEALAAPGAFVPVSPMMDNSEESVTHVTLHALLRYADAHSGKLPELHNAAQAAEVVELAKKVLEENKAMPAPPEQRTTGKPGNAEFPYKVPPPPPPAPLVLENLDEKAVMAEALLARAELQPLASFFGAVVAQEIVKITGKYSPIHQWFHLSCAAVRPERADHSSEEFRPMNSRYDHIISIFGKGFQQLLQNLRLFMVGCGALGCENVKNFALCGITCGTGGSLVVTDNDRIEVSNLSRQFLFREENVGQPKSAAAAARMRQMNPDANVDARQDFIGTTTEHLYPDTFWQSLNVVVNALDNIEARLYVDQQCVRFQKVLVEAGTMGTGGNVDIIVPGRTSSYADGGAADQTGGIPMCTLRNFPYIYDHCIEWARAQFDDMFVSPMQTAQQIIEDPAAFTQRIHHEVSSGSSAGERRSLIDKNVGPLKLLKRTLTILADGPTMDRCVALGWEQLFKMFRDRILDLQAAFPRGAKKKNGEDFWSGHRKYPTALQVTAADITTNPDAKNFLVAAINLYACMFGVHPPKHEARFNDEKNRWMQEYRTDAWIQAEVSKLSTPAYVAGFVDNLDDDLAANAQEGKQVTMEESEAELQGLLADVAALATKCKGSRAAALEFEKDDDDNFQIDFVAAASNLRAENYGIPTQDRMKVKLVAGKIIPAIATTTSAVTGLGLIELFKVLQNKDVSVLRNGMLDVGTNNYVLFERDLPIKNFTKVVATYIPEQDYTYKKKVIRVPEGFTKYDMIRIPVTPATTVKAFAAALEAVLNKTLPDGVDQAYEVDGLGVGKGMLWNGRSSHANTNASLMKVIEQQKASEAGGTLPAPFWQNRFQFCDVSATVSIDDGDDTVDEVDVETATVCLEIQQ
Nature of the test: Leishmania donovani Ubiquitin Activating Enzyme (LdE1). In kind it is functional. The note with it: 30 µM.

The target in test [3] is AMP-activated protein kinase, AMPK (Homo sapiens) (UniProt P54646+O43741+P54619+Q9UGJ0+Q9Y478+Q13131+Q9UGI9). Nature of the test: AMP-dependent Kinase enzyme assay. An in vitro enzyme assay that detects ADP turnover that is directly proportional to AMPK activity. This uses naive AMPK that is activated during the assay with MK-8722. In kind it is functional. The note with it: 30 µM.

Test [4] has as its target Sialic acid-binding Ig-like lectin 9 (Homo sapiens) (UniProt Q9Y336). Nature of the test: Hs-Siglec9 ALPHAscreen SOP 20170721. The note with it: 10 µM. In general terms: Bead proximity is the source of the signal in Alpha formats.
In a further test the test system is Trypanosoma cruzi. Nature of the test: Trypanosoma cruzi phosphomannomutase and mannose-1-phosphate guanylyltransferase assay. In kind it is functional. The conditions noted are these: 10 µM.
The target in test [5] is T2, Arginase-2, mitochondrial (Homo sapiens) (UniProt P78540).
T2 sequence (whole entry): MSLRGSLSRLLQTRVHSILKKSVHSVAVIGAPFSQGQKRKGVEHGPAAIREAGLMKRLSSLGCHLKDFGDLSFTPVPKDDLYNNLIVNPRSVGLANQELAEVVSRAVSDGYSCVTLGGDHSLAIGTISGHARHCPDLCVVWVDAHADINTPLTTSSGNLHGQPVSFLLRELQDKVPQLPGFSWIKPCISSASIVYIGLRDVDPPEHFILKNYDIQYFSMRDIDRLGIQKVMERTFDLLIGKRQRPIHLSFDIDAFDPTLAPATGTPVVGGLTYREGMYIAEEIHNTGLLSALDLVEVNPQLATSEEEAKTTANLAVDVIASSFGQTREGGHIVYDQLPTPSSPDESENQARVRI
Nature of the test: in vitro enzyme assay to detect the production of urea directly proportional to the activity of Arginase II. Note: in the data most compounds retested in dose-response had high values. It counts as functional. The note with it: 33.3 µM.

Test [6] addresses T3, Proteasome subunit beta (Trypanosoma cruzi) (UniProt O96673).
T3 sequence (whole entry): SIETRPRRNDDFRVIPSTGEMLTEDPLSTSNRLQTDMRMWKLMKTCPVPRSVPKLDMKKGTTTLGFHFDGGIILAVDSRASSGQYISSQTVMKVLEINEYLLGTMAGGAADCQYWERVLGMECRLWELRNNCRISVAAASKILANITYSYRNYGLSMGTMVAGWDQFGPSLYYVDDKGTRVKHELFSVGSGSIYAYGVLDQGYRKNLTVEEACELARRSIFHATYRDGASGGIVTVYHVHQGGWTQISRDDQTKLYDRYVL
Nature of the test: Trypanosoma cruzi proteasome chymotrypsin-like activity (TcProtChymo) assay. Note: in the data most compounds retested in dose-response had high values. It counts as functional. The note with it: 9.37 µM.

The species entered for a further test is Homo sapiens. Nature of the test: To identify inhibition of the IFN signalling (Jak-Stat) pathway via expression of an eGFP reporter gene under the control of an IFN-stimulated response element (ISRE) containing MxA promoter. It counts as functional. The conditions noted are these: 30 µM.
For test [7], the target named is T4, Tyrosyl-tRNA synthetase, putative (Trypanosoma cruzi (strain CL Brener)) (UniProt Q4DSP6).
T4 sequence (whole entry): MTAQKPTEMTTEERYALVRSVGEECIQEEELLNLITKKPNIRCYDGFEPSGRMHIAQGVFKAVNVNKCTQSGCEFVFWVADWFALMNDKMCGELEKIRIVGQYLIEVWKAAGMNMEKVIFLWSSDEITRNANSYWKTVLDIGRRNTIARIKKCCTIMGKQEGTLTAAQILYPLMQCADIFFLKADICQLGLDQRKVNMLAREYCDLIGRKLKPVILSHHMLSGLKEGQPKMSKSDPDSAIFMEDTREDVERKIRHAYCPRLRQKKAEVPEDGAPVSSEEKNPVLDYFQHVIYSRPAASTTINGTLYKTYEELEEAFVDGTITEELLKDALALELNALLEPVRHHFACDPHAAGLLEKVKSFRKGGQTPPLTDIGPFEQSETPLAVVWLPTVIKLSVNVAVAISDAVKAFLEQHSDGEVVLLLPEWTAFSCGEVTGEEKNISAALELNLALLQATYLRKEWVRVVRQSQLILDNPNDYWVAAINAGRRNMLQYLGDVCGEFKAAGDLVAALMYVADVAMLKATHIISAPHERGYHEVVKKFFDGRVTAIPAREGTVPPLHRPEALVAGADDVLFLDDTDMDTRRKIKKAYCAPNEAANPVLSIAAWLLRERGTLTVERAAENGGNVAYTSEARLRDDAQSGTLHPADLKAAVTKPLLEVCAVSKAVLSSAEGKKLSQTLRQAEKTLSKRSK
Nature of the test: Trypanosoma cruzi tyrosyl tRNA synthetase (TcYRS) _High Tyrosine SOP. Note: in the data most compounds retested in dose-response had high values. The conditions noted are these: 30 µM. It counts as functional.

Test [8] addresses T4, Tyrosyl-tRNA synthetase, putative (Trypanosoma cruzi (strain CL Brener)). Nature of the test: Trypanosoma cruzi tyrosyl tRNA synthetase (TcYRS) SOP. The note with it: 30 µM. In kind it is functional.
Test [9] deals with Chromo domain-containing protein 1 (Saccharomyces cerevisiae (strain ATCC 204508 / S288c) (Baker's yeast)) (UniProt P32657). Nature of the test: ScCHD-1 Enzyme Inhibition Assay. Note: in the data most compounds retested in dose-response had high values. In kind it is functional. The conditions noted are these: 30 µM.
Chain of Chromo domain-containing protein 1 (Saccharomyces cerevisiae (strain ATCC 204508 / S288c) (Baker's yeast)) (P32657 whole entry, the tested form may be a part): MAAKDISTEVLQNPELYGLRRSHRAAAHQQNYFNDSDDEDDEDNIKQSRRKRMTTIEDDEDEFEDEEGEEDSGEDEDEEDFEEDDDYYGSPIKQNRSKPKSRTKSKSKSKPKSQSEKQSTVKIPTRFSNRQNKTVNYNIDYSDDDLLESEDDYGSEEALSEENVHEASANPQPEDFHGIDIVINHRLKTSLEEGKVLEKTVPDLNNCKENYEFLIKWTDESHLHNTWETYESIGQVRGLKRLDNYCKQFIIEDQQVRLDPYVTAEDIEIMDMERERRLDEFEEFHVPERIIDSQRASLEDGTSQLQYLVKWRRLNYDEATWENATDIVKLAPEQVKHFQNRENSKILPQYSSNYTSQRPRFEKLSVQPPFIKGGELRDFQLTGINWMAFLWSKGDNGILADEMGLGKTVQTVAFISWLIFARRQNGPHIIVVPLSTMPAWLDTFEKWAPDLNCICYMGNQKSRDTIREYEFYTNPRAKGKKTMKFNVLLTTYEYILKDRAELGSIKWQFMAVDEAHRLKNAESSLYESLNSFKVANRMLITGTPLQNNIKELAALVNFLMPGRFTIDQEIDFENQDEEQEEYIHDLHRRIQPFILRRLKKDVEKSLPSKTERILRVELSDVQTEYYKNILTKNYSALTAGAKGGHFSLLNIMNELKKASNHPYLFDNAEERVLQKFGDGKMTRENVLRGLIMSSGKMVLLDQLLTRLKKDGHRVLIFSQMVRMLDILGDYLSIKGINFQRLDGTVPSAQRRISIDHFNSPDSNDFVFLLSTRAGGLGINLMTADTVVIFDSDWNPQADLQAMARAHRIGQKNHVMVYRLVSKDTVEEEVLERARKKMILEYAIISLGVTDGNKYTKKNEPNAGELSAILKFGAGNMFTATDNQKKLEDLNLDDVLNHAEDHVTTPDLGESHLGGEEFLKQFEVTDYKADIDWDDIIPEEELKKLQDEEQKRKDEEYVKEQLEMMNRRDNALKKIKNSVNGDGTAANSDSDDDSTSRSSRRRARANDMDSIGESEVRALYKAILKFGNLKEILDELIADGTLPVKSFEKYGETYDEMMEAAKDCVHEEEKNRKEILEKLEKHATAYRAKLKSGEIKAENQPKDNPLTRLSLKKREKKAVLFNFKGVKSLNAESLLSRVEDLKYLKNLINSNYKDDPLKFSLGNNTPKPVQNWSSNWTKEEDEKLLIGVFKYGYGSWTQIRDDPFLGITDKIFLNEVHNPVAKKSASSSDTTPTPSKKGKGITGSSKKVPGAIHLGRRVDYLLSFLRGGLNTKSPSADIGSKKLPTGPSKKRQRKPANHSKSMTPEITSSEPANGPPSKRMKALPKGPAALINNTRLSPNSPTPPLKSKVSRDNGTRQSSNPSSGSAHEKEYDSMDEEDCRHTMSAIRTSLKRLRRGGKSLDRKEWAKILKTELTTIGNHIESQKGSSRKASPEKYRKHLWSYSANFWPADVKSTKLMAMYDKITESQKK

Chain of Protein translocase subunit SecA (Escherichia coli (strain K12)) (P10408 whole entry): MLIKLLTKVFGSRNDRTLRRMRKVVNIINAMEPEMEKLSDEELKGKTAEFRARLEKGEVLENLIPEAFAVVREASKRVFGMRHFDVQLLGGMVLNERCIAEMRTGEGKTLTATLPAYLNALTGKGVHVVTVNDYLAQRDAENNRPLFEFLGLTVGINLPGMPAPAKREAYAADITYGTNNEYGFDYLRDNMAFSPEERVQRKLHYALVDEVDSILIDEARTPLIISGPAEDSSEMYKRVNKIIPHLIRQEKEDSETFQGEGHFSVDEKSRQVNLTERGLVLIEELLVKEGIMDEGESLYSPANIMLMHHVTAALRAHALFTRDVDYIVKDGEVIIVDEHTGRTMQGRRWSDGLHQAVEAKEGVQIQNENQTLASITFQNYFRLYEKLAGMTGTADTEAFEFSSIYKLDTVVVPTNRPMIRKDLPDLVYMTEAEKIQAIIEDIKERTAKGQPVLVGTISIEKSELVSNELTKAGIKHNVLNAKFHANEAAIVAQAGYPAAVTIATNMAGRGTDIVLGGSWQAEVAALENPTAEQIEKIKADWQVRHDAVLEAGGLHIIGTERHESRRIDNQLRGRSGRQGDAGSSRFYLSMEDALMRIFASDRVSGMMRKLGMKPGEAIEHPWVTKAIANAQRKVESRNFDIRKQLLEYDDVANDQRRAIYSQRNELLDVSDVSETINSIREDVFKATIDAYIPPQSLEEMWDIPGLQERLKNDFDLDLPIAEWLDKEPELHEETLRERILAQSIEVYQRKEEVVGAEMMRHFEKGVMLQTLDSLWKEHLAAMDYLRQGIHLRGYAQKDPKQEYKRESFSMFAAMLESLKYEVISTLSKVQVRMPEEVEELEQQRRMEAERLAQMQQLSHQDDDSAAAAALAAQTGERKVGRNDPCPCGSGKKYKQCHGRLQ
Chain of Sialic acid-binding Ig-like lectin 9 (Homo sapiens) (Q9Y336 whole entry): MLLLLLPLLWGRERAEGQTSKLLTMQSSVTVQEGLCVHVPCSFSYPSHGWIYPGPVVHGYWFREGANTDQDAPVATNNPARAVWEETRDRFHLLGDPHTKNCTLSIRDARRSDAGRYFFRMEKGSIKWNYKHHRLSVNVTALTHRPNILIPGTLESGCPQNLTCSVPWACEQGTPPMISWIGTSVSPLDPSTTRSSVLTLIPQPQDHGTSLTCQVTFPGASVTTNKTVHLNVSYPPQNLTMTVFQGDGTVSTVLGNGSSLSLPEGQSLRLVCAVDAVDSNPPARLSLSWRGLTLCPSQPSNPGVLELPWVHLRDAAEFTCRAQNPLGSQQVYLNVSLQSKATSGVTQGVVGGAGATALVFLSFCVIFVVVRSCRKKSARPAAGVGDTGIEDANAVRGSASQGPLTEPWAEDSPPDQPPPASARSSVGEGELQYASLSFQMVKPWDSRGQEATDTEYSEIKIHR

Take `CCc1nc(NCCCn2cccn2)c2c(n1)c(C)nn2C`: the Percent Effect is -3.56% in test [1]; 20% in [2]; -0.746% in test [3]; 2.66% in test [4]; 0.197% in the test on Trypanosoma cruzi; -0.528% in test [5]. The Percent Effect is 17.6% in test [6]; 8.9% in the test listed under Homo sapiens; 6.35% in [7]; 12.8% in test [8]; -12.1% in test [9].

Regarding `CC(NCc1ccncc1)c1cc(F)ccc1N1CCN(C)CC1` (stereo unspecified), the Percent Effect in test [1] is -1.22%; in test [2] it was 5.41%; in [3], -10.4%; in test [4] it was 21%; in the test on Trypanosoma cruzi it was 6.16%; in test [5], 15.6%. The Percent Effect in test [6] is 5.58%; in the test filed under Homo sapiens, -10.1%; in test [7], 2.15%; in test [8], 11.1%; in [9], -9.91%.

In the case of `CCc1nc2ccccc2c(=O)n1CC1(O)CCN(S(C)(=O)=O)CC1`, the Percent Effect in [1] is -1.91%; in [2], 17.6%; in [3], 10.4%; in test [4], 9.5%; in the test with Trypanosoma cruzi it was 1.58%; in test [5], 7.66%. Moreover, the Percent Effect is 10.8% in [6]; 17.4% in the test listed under Homo sapiens; 5.38% in [7]; 14.3% in test [8]; -11.7% in [9].

Take `Cc1nc(C2CCCN(C(=O)CCCn3cccn3)C2)no1` (stereo unspecified): the Percent Effect in test [1] was -4.66%; in test [2] it was 23.4%; in test [3] it was -2.84%; in [4] it was 4.64%; in the test on Trypanosoma cruzi, 4.49%; in test [5] it was -0.356%. Besides, the Percent Effect was 5.57% in test [6]; 11% in the test filed under Homo sapiens; 6.8% in [7]; 24.4% in [8]; -8.73% in test [9].

As to `CCOc1nc2cccnc2n(CC(=O)NCCOC)c1=O`, the Percent Effect in test [1] was -0.937%; in [2], 23.4%; in [3] it was 3.02%; in test [4], -0.135%; in the test with Trypanosoma cruzi it was 3.85%; in test [5], -1.94%. For the same compound, the Percent Effect in test [6] is 10.4%; in the test filed under Homo sapiens it was 3.76%; in [7], 3.17%; in test [8] it was 11.5%; in test [9], -9.72%.

On to `Cn1cc(CCNC(=O)NCc2nnc3n2CCC3)cn1`, for which the Percent Effect in test [1] was -2.08%; in test [2], 15.2%; in test [3], -4.15%; in test [4] it was 10.9%; with Trypanosoma cruzi, -1.6%; in [5] it was 2.28%. The Percent Effect in test [6] is -0.573%; in the test listed under Homo sapiens it was 4.78%; in test [7] it was 1.48%; in test [8], 16.5%; in test [9], -6.44%.

Take `Cc1cnn(CCC(=O)N2CCCN(c3ncccc3C#N)CC2)c1`: the Percent Effect was -7.15% in [1]; 19% in test [2]; -1.68% in test [3]; 6.67% in test [4]; -1.74% in the test on Trypanosoma cruzi; -0.215% in test [5]. Further, the Percent Effect in test [6] is 9.61%; in the test filed under Homo sapiens, -1.81%; in [7] it was 4.17%; in [8], 20.2%; in test [9], -30.4%.

Turning to `Cc1ccc(C2CCCCCN2Cc2cn(C)nc2C)cc1` (stereo unspecified), the Percent Effect was -2.53% in [1]; 5.2% in test [2]; 1.3% in test [3]; 6.91% in test [4]; 4.83% in the test with Trypanosoma cruzi; 1.94% in test [5]. Further, the Percent Effect in test [6] is 5.92%; in the test listed under Homo sapiens it was -15%; in test [7] it was 8.47%; in test [8] it was 19.2%; in [9], -11.2%.

In the case of `O=C(Cc1ccc(F)cc1)N1CCn2cc(Cn3cccn3)nc2C1`, the Percent Effect was -3.25% in test [1]; 10.8% in test [2]; 5.39% in [3]; -3.22% in [4]; -1.66% in the test on Trypanosoma cruzi; 6.69% in [5]. Moreover, the Percent Effect in [6] is 8.12%; in the test filed under Homo sapiens, -1.16%; in test [7] it was 5.41%; in test [8] it was 20.5%; in [9], 0.365%.

With `O=C(c1cnoc1)N1CCC[C@]2(C[C@@H](OCc3ccccn3)CO2)C1`, the Percent Effect is -1.86% in [1]; 21.9% in test [2]; -6.83% in [3]; 23.6% in test [4]; 5.56% with Trypanosoma cruzi; -1.6% in test [5]. For the same compound, the Percent Effect is 12.8% in [6]; 1.81% in the test filed under Homo sapiens; 6.25% in test [7]; 8.64% in test [8]; -6.46% in test [9].

Regarding `O=C1CC(c2ccccc2)C2(CCN(CC3CC3)CC2)N1` (stereo unspecified), the Percent Effect was -1.75% in [1]; 10.7% in [2]; 3.12% in test [3]; -1.87% in test [4]; 5.02% in the test on Trypanosoma cruzi; -55% in [5]. Besides, the Percent Effect in test [6] was 9.23%; in the test filed under Homo sapiens, 0.446%; in test [7], 5.21%; in [8], 20%; in test [9] it was -5.25%.

The values are drawn from ChEMBL document CHEMBL3988442, “University of Dundee, Small-Polar-MMV Screening Library” (2021).
